Screening data (PubChem)
KB-3-1 cytotox – kills parental KB-3-1 adenocarcinoma cells | KB-3-1 viability, CellTiter-Glo ATP luminescence, 72 h | Potency, µM (top dose mostly 46.1 µM), most hits filed as cytotoxic | 1.4% of 400,000 active | AID 1347075; also: % is scaled to controls: 0 for no effect and ±100 for the full control effect; nearly all actives have a fitted effect of over 60% in size
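KB-3-1 cells, DMEM (no phenol red) + 10% FBS; compound by pin transfer, 72 h, 37 °C. Readout: CellTiter-Glo luminescence after 10 min. Data normalized, curve-fitted.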
KB-V1 MDR tox – KB-V1 MDR subline cytotoxicity. KB-V1 MDR cells viability, CellTiter-Glo, 72 h. Potency, µM (doses to about 46.1 µM), hits mostly cytotoxic. 3.4% of 400,000 active; also: % is scaled to controls: 0 for no effect and ±100 for the full control effect; nearly all actives have a fitted effect of over 60% in size
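Following 72 h at 37 degrees C with compound, KB-V1 cell viability was read by CellTiter-Glo luminescence, medium being phenol-red-free DMEM plus 10% FBS; concentration-response parameters came from normalized, curve-fitted qHTS data.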
HT1080-NT tox – kills 2HG-producing HT-1080-NT fibrosarcoma cells; 1.6% of 360,000 active; Potency, µM (titrated, usually from 46.1 µM), for inactives: top-dose activity, negative = less viability, hits mostly cytotoxic; HT-1080-NT fibrosarcoma viability, CellTiter-Glo ATP luminescence, 48 h;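 also: NT is the 2HG producing partner of a matched IDH1 knockdown line; 0% = DMSO-treated cells and -100% = media-only wells without cells; nearly all actives have a fitted effect of over 55% in size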
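Read-out is CellTiter-Glo luminescence after 10 minutes at room temperature, following 48 hours' compound treatment of HT-1080-NT cells (750 cells/well, RPMI, 5% FBS, 37 degrees C).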
HT1080 IDH1KD tx – toxicity to HT-1080 IDH1 knockdown cells (counter line); HT-1080 IDH1 knockdown viability, ATP luminescence, 48 h; Potency, µM (titrated, usually from 46.1 µM), without a hit: top-dose activity, negative = toxicity, actives largely listed as cytotoxic; 2% of 360,000 active;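 also: 0% = DMSO wells and -100% = cell-free medium wells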
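Knockdown cells (IDH1KD HT-1080) received compounds 2 h after plating at 750 cells/well and were kept 48 h at 37 °C in 5% FBS RPMI. A CellTiter-Glo luminescence read gave % activity for curve fitting.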
TGFb SMAD3 inh – blocks TGF-b signaling | 1.2% of 410,000 active | HepG2 CAGA-GFP TGF-b/SMAD3 reporter, GFP fluorescence, 18 h; TGF-beta stimulated, 500 pg/mL final | Potency, µM (series often up to 46.1 µM), for inactives: at the highest dose activity, negative = inhibition, hits mostly inhibitors; also: % is scaled to controls: 0 for no effect and ±100 for the full control effect; nearly all actives have a fitted effect of over 65% in size
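Using HEPG2 CAGA-GFP reporter cells at 1000 cells/well, we pinned test compounds, stimulated with recombinant TGF-beta (500 pg/mL final) and measured total well GFP after 18 h.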
HepG2 tox – counter-screen for TGF-b inhibitors: cytotoxicity in HepG2 cells; Potency, µM (doses to about 46.1 µM), for inactives: top-dose activity change, negative = cytotoxicity, usual class: cytotoxic; HepG2 CAGA-GFP viability, ATP luminescence, 18 h; 0.76% of 410,000 active
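HepG2 CAGA-GFP cells (1000/well, DMEM with 1% FBS) received compound, then TGF-beta at 500 pg/mL final, and were incubated 18 hours at 37 degrees C. Viability was read by CellTiter-Glo luminescence. Media-only wells were set as complete cell-killing and DMSO as no toxicity.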
Active calls of the source: *; i = inactive; u = inconclusive; x = no result given; ! = not active in a repeat. This is a sample that favours compounds with a hit; in the whole collection about 6.6% have one here. Calls follow the shape of the dose curve; as a rule, active = well fitted curve in the direction sought with a large enough effect; inconclusive = small, poorly fitted or top-dose-only effect, or another doubt; inactive = no such curve, though single readings can be large; an effect the other way counts as inactive or inconclusive. Potency is read from the fitted curve at half-maximal effect.

SMILES	KB-3-1 cytotox	KB-V1 MDR tox	HT1080-NT tox	HT1080 IDH1KD tx	TGFb SMAD3 inh	HepG2 tox
COc1cccc(CNC(=O)CN2C(=O)N(c3cc(C)ccc3C)S(=O)(=O)c3ccccc32)c1OC	i	i	x	x	u	-23%
Cc1ccc(CN(Cc2ccco2)C(=O)c2ccccc2Br)o1	x	x	x	x	-13%	-29%
CCOc1ccccc1CNS(=O)(=O)c1ccc(-c2coc(C)n2)cc1	i	i	x	x	-12%	-16%
Cc1noc(/C=C/c2ccccc2F)c1S(=O)(=O)N1CCC(C(=O)Nc2ccc(C#N)cc2)CC1	x	x	x	x	4.5µM*	-43%
CC1CCN(c2nc3c(S(=O)(=O)c4cccc(Cl)c4)nnn3c3ccsc23)CC1	i	i	x	x	-1%	-2%
CCOC(=O)c1cnc(SCc2ccc(C(C)(C)C)cc2)nc1N	23µM*	u	-10%	-11%	16%	-22%
O=C(N/N=C/c1cccs1)c1cncc(Br)c1	i	i	-9%	-13%	-13%	1%
O=C(Nc1cccc([S+](=O)([O-])Nc2ccccc2F)c1)c1ccccc1	i	i	x	x	x	x
Cc1cc(=O)oc2c(C)c(OC(C)C(=O)NCC(O)c3ccccc3)ccc12 (centres undefined)	i	i	-3%	6%	-2%	-2%
CCCOCc1ccc(O)c2ncccc12	u	u	-11%	u	u	-9%
COc1cccc(CNC(=O)c2cnc(N3CCCC3)nc2C)c1	i	i	x	x	-26%	-4%
CN(Cc1ccccc1)C(=O)c1ccc2sc([C@H]3C[C@H](O)[C@@H](CO)O3)nc2c1	i	i	12%	-1%	21%	29%
Cc1sc2nc(C3CC3)nc(N3CCN(C(=O)c4ccc(F)cc4)CC3)c2c1C	i	i	u	u	u	-2%
CCCCc1ccc(CC(=O)NO)cc1	i	i	x	x	23%	-1%
Cc1ccc(SC[C@H](Cc2ccccc2)N2CC[C@@H](C(C)(C)C)CCC2=O)cc1	i	u	x	x	-10%	1%
COc1cccc(C(=O)Nc2cccc(C(=O)OCc3cc(=O)n4nc(C5CC5)sc4n3)c2)c1	i	i	x	x	20%	7%
O=C1C(Cc2ccc(Br)cc2)SC(=Nc2ccccc2)N1c1ccccc1 (centres undefined)	u	21µM*	0%	-23%	0%	-26%
Cc1nn(C(C)(C)C)c(OC(=O)c2cccs2)c1S(=O)(=O)c1ccccc1	i	i	21µM*	u	u	-74%
NNc1nc(-c2ccccc2Cl)nc2sc3c(c12)CCCC3	u	4.6µM*	-18%	-25%	0%	-13%
O=C(C1CCN(S(=O)(=O)c2cccnc2)CC1)N1CCN(c2ccccc2Cl)CC1	i	u	-1%	2%	2%	-2%
Cc1ccc(NC(=O)/C=C/c2ccc3c(c2)OCO3)nc1	7.3µM*	i	u	-28%	1%	-1%
COc1cc(/C=C2/SC(=Nc3ccc(O)cc3)NC2=O)ccc1O	9.2µM*	u	0.65µM*	1.2µM*	-13%	-14%
COc1ccc(NC(=O)c2ccc(Cl)c(S(=O)(=O)N3CC(C)OC(C)C3)c2)cn1 (centres undefined)	u	i	1%	0%	u	-35%
CCCC[n+]1c(/C=C/c2ccc(N(C)C)cc2)sc2ccccc21	1.8µM*	i	x	x	u	-36%
COc1ccc(CCNC(=O)c2ccc3c(c2)CCN3S(=O)(=O)c2ccc(C)cc2)cc1	i	u	x	x	-24%	-10%
SMILES	KB-3-1 cytotox	KB-V1 MDR tox	HT1080-NT tox	HT1080 IDH1KD tx	TGFb SMAD3 inh	HepG2 tox
CCOc1cc(CNC(C)(C)CO)cc(Br)c1OCc1ccc(Cl)cc1Cl	i	u	11µM*	10µM*	u	13µM*
CC1(O)CC(c2ccc(Cl)cc2)=NN1C(=O)c1ccc(Cl)cc1 (centres undefined)	i	u	-9%	-8%	10µM*	-41%
Cn1c(=NC(=O)CCl)sc2ccccc21	i	u	5.8µM*	6.5µM*	u	11µM*
Cc1ccc(C(=O)c2oc3ccccc3c2NC(=O)c2cc(-c3ccccc3O)n[nH]2)cc1	i	i	16µM*	u	-10%	-4%
CCCCNc1nc(-c2ccccc2)c(C(=O)OCC)cc1C#N	u	18µM*	u	u	u	-2%
C[C@H](CO)N1C[C@H](C)[C@@H](CN(C)Cc2ccc(Oc3ccccc3)cc2)Oc2cc(Br)ccc2S1(=O)=O	i	i	u	u	13µM*	-40%
CCSc1ncc(Cl)c(C(=O)Nc2ccc(S(=O)(=O)N(C)c3ccccc3)cc2)n1	i	i	x	x	-29%	-5%
CC(C)(C)c1ccc(S(=O)(=O)NC(=O)C2(C)CCN2C(=O)C2CC2)cc1 (centres undefined)	i	i	u	10%	0%	0%
COc1ccccc1NC(=O)CCNS(=O)(=O)c1ccc2c(c1)CCCC(=O)N2	i	i	x	x	2%	-54%
O=C(CN(C(=O)Cn1nnc(-c2ccccc2F)n1)c1cccc2c1CCCC2)NCc1ccccc1	i	10µM*	-3%	8%	-12%	-1%
Cc1cccc(C(=O)N2CCC(N3CCN(Cc4ccc(F)cc4)C(=O)C3=O)CC2)c1	i	i	x	x	u	-3%
O=C(CCCCn1c(=O)[nH]c2ccsc2c1=O)N1CCN(c2cccc(Cl)c2)CC1	u	i	x	x	u	-24%
O=C(Nc1cccc(S(=O)(=O)NC2=NCCC2)c1)c1cc(-c2ccco2)nc2ccccc12	i	i	-1%	-16%	-29%	6%
COc1ccccc1NC(=O)C1=C(C)Nc2nc(SCc3ccccc3)nn2C1c1cccs1 (centres undefined)	x	x	x	x	-1%	-7%
COc1ccc(S(=O)(=O)N2CCOCC2)cc1NC(=O)COc1ccc(C)cc1	x	x	0%	-3%	2%	-4%
CCN1CCN(c2ncc3c(n2)CC(c2ccc(OC)c(OC)c2)CC3=O)CC1 (centres undefined)	16µM*	21µM*	11µM*	13µM*	15%	3%
O=C(CCc1ccccc1)NC(=S)Nc1cc(C(F)(F)F)ccc1N1CCOCC1	u	u	u	u	u	-29%
CC(C)NS(=O)(=O)c1ccc(OCC(=O)Nc2ccc(F)cc2F)cc1	i	16µM*	-1%	-1%	-13%	1%
